We go through 36 molecules from the supplement of paper PMC9492666.

The subject of one experiment is HCC1937. Description: relative cell viability, compound + RSL3, vs DMSO (fraction of DMSO control); higher = less growth inhibition. Conditions: 72 h.
A further experiment relates to MDA-MB-231. Described as above. As to conditions: 72 h.

Structures can show the parent of a compound that is named as a salt.
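Also: breast cancer cell viability read out with the CCK-8 kit after co-treatment of each compound with the ferroptosis inducer RSL3.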

`O=C(c1ccc(-c2nc3ccc(F)cc3o2)cc1)N1CCN(C(=O)C2(O)CC2)CC1` + COC(=O)c1ccc([C@H]2c3[nH]c4ccccc4c3C[C@H](C(=O)OC)N2C(=O)CCl)cc1 [RSL3]: the relative cell viability in the experiment on HCC1937 amounted to 0.398; in the experiment with MDA-MB-231 it was 0.683.
For `C[C@H](CCOc1cccc(CC(=O)O)c1)N(Cc1cccc(C(F)(F)F)c1Cl)CC(c1ccccc1)c1ccccc1` [RGX-104 free Acid] + COC(=O)c1ccc([C@H]2c3[nH]c4ccccc4c3C[C@H](C(=O)OC)N2C(=O)CCl)cc1 [RSL3], in that order: 0.333 and 0.561.
The corresponding values for `Cc1cc(=O)oc2c(O)c(O)ccc12` [7,8-Dihydroxy-4-methylcoumarin] + COC(=O)c1ccc([C@H]2c3[nH]c4ccccc4c3C[C@H](C(=O)OC)N2C(=O)CCl)cc1 [RSL3] are 0.539 and 0.7.
For `CC1(C)CC[C@]2(C(=O)O[C@@H]3O[C@H](CO)[C@@H](O)[C@H](O)[C@H]3O)CC[C@]3(C)C(=CC[C@@H]4[C@@]5(C)CC[C@H](O[C@@H]6O[C@H](C(=O)O)[C@@H](O)[C@H](O)[C@H]6O)C(C)(C)[C@@H]5CC[C@]43C)[C@@H]2C1` [Chikusetsusaponin IVa] + COC(=O)c1ccc([C@H]2c3[nH]c4ccccc4c3C[C@H](C(=O)OC)N2C(=O)CCl)cc1 [RSL3], in that order: 0.597 and 0.572.
With `Oc1ccc2c(c1)OCO2` [Sesamol] + COC(=O)c1ccc([C@H]2c3[nH]c4ccccc4c3C[C@H](C(=O)OC)N2C(=O)CCl)cc1 [RSL3], the relative cell viability in the experiment on HCC1937 amounted to 0.399; in the experiment on MDA-MB-231, 0.548.
The corresponding values for `CN(CCOc1ccc(CC2SC(=O)NC2=O)cc1)c1ccccn1` (configuration not stated) [Rosiglitazone] + COC(=O)c1ccc([C@H]2c3[nH]c4ccccc4c3C[C@H](C(=O)OC)N2C(=O)CCl)cc1 [RSL3] are 1.26 and 0.646.
As to `CC(C)OC(=O)C(C(=O)OC(C)C)=C1SC=CS1` [Malotilate] + COC(=O)c1ccc([C@H]2c3[nH]c4ccccc4c3C[C@H](C(=O)OC)N2C(=O)CCl)cc1 [RSL3], the results for the relative cell viability in the experiment with HCC1937 and in the experiment with MDA-MB-231 were 0.337 and 0.547, respectively.
For `C[C@@H]1OCC2(CCN(c3cnc(Sc4ccnc(N)c4Cl)c(N)n3)CC2)[C@@H]1N` + COC(=O)c1ccc([C@H]2c3[nH]c4ccccc4c3C[C@H](C(=O)OC)N2C(=O)CCl)cc1 [RSL3], in that order: 0.378 and 0.71.
The corresponding values for `COC(=O)CN(c1ccc(CN(c2ccc(OCc3ccc(C)cc3)c(C(=O)OC)c2)S(=O)(=O)Cc2ccccc2)cc1)S(C)(=O)=O` + COC(=O)c1ccc([C@H]2c3[nH]c4ccccc4c3C[C@H](C(=O)OC)N2C(=O)CCl)cc1 [RSL3] are 0.538 and 0.626.
Consider `CCN(CC)C(=O)N1CCN(C)CC1` [Diethylcarbamazine citrate] + COC(=O)c1ccc([C@H]2c3[nH]c4ccccc4c3C[C@H](C(=O)OC)N2C(=O)CCl)cc1 [RSL3], for which the relative cell viability in the experiment with HCC1937 turned out to be 0.61; in the experiment with MDA-MB-231, 0.581.
Regarding `CCCCCCCCCCOc1ccc(C(=O)Nc2cc(C(=O)NCCCC)ccc2SC)cc1` + COC(=O)c1ccc([C@H]2c3[nH]c4ccccc4c3C[C@H](C(=O)OC)N2C(=O)CCl)cc1 [RSL3], the results for the relative cell viability in the experiment with HCC1937 and in the experiment with MDA-MB-231 were 0.408 and 0.421, respectively.
For `O=C1C(SCCO)=C(SCCO)C(=O)c2ccccc21` + COC(=O)c1ccc([C@H]2c3[nH]c4ccccc4c3C[C@H](C(=O)OC)N2C(=O)CCl)cc1 [RSL3], in that order: 0.388 and 0.925.
In the case of `O=C(O)c1cccc(N=Nc2c(O)[nH]c3ccc(S(=O)(=O)NCc4ccc(F)cc4)cc23)c1` + COC(=O)c1ccc([C@H]2c3[nH]c4ccccc4c3C[C@H](C(=O)OC)N2C(=O)CCl)cc1 [RSL3], the relative cell viability in the experiment with HCC1937 is 0.516; in the experiment with MDA-MB-231, 0.611.
As for `CN(CCOc1ccc(CC2SC(=O)NC2=O)cc1)c1ccccn1` (configuration not stated) [Rosiglitazone HCl] + COC(=O)c1ccc([C@H]2c3[nH]c4ccccc4c3C[C@H](C(=O)OC)N2C(=O)CCl)cc1 [RSL3], the results for the relative cell viability in the experiment with HCC1937 and with MDA-MB-231 were 0.486 and 0.714, respectively.
Turning to `CCCCCCCCCCCCCCCC(=O)NCCO` [Palmidrol] + COC(=O)c1ccc([C@H]2c3[nH]c4ccccc4c3C[C@H](C(=O)OC)N2C(=O)CCl)cc1 [RSL3], the relative cell viability worked out at 0.655 in the experiment on HCC1937 and 0.77 with MDA-MB-231.
For `c1cc(-c2cnn3cc(-c4ccc(OCCN5CCCCC5)cc4)cnc23)ccn1` [Dorsomorphin] + COC(=O)c1ccc([C@H]2c3[nH]c4ccccc4c3C[C@H](C(=O)OC)N2C(=O)CCl)cc1 [RSL3], in that order: 0.123 and 0.31.
In the case of `CCc1c(-c2ccccc2)c(-c2ccccc2)nn1-c1ccccc1-c1cccc(OCC(=O)O)c1` + COC(=O)c1ccc([C@H]2c3[nH]c4ccccc4c3C[C@H](C(=O)OC)N2C(=O)CCl)cc1 [RSL3], the relative cell viability with HCC1937 worked out at 0.503; in the experiment with MDA-MB-231, 0.741.
The corresponding values for `CCNC1(C(N)=O)CCN(c2ncnc3c2nc(-c2ccccc2Cl)n3-c2ccc(Cl)cc2)CC1` [Otenabant] + COC(=O)c1ccc([C@H]2c3[nH]c4ccccc4c3C[C@H](C(=O)OC)N2C(=O)CCl)cc1 [RSL3] are 0.659 and 0.39.
Take `CN(C(=O)n1cnc(-c2ccc[n+]([O-])c2)c1)C1CCCCC1` + COC(=O)c1ccc([C@H]2c3[nH]c4ccccc4c3C[C@H](C(=O)OC)N2C(=O)CCl)cc1 [RSL3]: the figures for the relative cell viability in the experiment with HCC1937 and with MDA-MB-231 were 0.292 and 0.526, respectively.
As to `Cc1ccc(Oc2nc3cc(-c4ccc(-c5ccccc5)cc4)c(Cl)cc3[nH]2)cc1C(=O)O` + COC(=O)c1ccc([C@H]2c3[nH]c4ccccc4c3C[C@H](C(=O)OC)N2C(=O)CCl)cc1 [RSL3], the relative cell viability in the experiment on HCC1937 worked out at 0.538; with MDA-MB-231 it was 0.6.
Take `CN(C)CCOC(=O)COc1ccc(Cl)cc1` [Meclofenoxate hydrochloride] + COC(=O)c1ccc([C@H]2c3[nH]c4ccccc4c3C[C@H](C(=O)OC)N2C(=O)CCl)cc1 [RSL3]: the relative cell viability in the experiment on HCC1937 is 0.612; in the experiment on MDA-MB-231, 0.574.
`O=C(CN1CCN(C(=O)c2ccco2)CC1)Nc1cc(C(F)(F)F)ccc1Cl` + COC(=O)c1ccc([C@H]2c3[nH]c4ccccc4c3C[C@H](C(=O)OC)N2C(=O)CCl)cc1 [RSL3]: the relative cell viability was 0.268 in the experiment with HCC1937 and 0.373 with MDA-MB-231.
Take `O=C(O)c1c[nH]c2cc(Cl)c(-c3ccc(C4(O)CCC4)cc3)cc12` + COC(=O)c1ccc([C@H]2c3[nH]c4ccccc4c3C[C@H](C(=O)OC)N2C(=O)CCl)cc1 [RSL3]: the relative cell viability in the experiment with HCC1937 and with MDA-MB-231 was 0.572 in each case.
`CCC(=O)O[C@]1(C(=O)CCl)[C@@H](C)C[C@H]2[C@@H]3C[C@H](F)C4=CC(=O)C=C[C@]4(C)[C@@]3(F)[C@@H](O)C[C@@]21C` [Halobetasol Propionate] + COC(=O)c1ccc([C@H]2c3[nH]c4ccccc4c3C[C@H](C(=O)OC)N2C(=O)CCl)cc1 [RSL3]: the relative cell viability in the experiment with HCC1937 came to 0.393; in the experiment with MDA-MB-231 it was 0.592.
`C/C=C(\CC[C@@H](C)[C@H]1CC[C@H]2[C@@H]3CC=C4C[C@@H](O)CC[C@]4(C)[C@H]3CC[C@]12C)C(C)C` [Fucosterol] + COC(=O)c1ccc([C@H]2c3[nH]c4ccccc4c3C[C@H](C(=O)OC)N2C(=O)CCl)cc1 [RSL3]: the relative cell viability in the experiment with HCC1937 was found to be 0.476; in the experiment with MDA-MB-231 it was 0.694.
The corresponding values for `CCC(C)(Oc1ccc(C2(c3ccc(OC(C)(CC)C(=O)O)cc3)CCCCC2)cc1)C(=O)O` (configuration not stated) [Clinofibrate] + COC(=O)c1ccc([C@H]2c3[nH]c4ccccc4c3C[C@H](C(=O)OC)N2C(=O)CCl)cc1 [RSL3] are 0.561 and 0.452.
The corresponding values for `O=C(O)c1cc(F)c2nc(N3[C@@H]4CC[C@H]3C[C@@H](OCc3c(-c5ccccc5OC(F)(F)F)noc3C3CC3)C4)sc2c1` [Tropifexor] + COC(=O)c1ccc([C@H]2c3[nH]c4ccccc4c3C[C@H](C(=O)OC)N2C(=O)CCl)cc1 [RSL3] are 0.603 and 0.63.
For `O=C(/C=C/c1ccc(/C=C/C(=O)Nc2ccc(C3=NCCN3)cc2)cc1)Nc1ccc(C2=NCCN2)cc1` + COC(=O)c1ccc([C@H]2c3[nH]c4ccccc4c3C[C@H](C(=O)OC)N2C(=O)CCl)cc1 [RSL3], in that order: 0.296 and 0.378.
For the molecule `CN1c2ccccc2C(=O)Nc2cnc(Nc3ccc(N4CCC(O)CC4)cc3)nc21` + COC(=O)c1ccc([C@H]2c3[nH]c4ccccc4c3C[C@H](C(=O)OC)N2C(=O)CCl)cc1 [RSL3], the results for the relative cell viability in the experiment on HCC1937 and in the experiment on MDA-MB-231 were 0.206 and 0.375, respectively.
Regarding `COC(=O)c1cc(Cl)c(O)c(S(=O)(=O)Nc2cc(-c3ccccc3)c(F)cc2F)c1` + COC(=O)c1ccc([C@H]2c3[nH]c4ccccc4c3C[C@H](C(=O)OC)N2C(=O)CCl)cc1 [RSL3], the relative cell viability came out at 0.45 in the experiment on HCC1937 and 0.573 in the experiment on MDA-MB-231.
Regarding `C=CCc1ccc(O)c(-c2cc(CC=C)ccc2O)c1` [Magnolol] + COC(=O)c1ccc([C@H]2c3[nH]c4ccccc4c3C[C@H](C(=O)OC)N2C(=O)CCl)cc1 [RSL3], the results for the relative cell viability in the experiment with HCC1937 and in the experiment on MDA-MB-231 were 0.789 and 0.668, respectively.
For `O=C(O)Cn1nnc(-c2cc(N3CCC(Oc4cc(F)ccc4Br)CC3)no2)n1` + COC(=O)c1ccc([C@H]2c3[nH]c4ccccc4c3C[C@H](C(=O)OC)N2C(=O)CCl)cc1 [RSL3], in that order: 0.428 and 0.632.
As to `O=C(NNc1ccccc1)c1ccncc1` [PluriSln 1] + COC(=O)c1ccc([C@H]2c3[nH]c4ccccc4c3C[C@H](C(=O)OC)N2C(=O)CCl)cc1 [RSL3], the relative cell viability is 0.418 in the experiment with HCC1937 and 0.656 in the experiment with MDA-MB-231.
For the molecule `N#Cc1c(O)c2c(-c3ccc(-c4ccccc4O)cc3)csc2[nH]c1=O` + COC(=O)c1ccc([C@H]2c3[nH]c4ccccc4c3C[C@H](C(=O)OC)N2C(=O)CCl)cc1 [RSL3], the relative cell viability in the experiment on HCC1937 was 0.412; in the experiment on MDA-MB-231, 0.423.
As for `O=C(c1c2ccccc2cc2ccccc12)N1CCC(N2CCC[C@@H](C(=O)N3CCOCC3)C2)CC1` + COC(=O)c1ccc([C@H]2c3[nH]c4ccccc4c3C[C@H](C(=O)OC)N2C(=O)CCl)cc1 [RSL3], the relative cell viability came out at 0.352 with HCC1937 and 0.366 in the experiment on MDA-MB-231.
The corresponding values for `CCCCC[C@H](O)CC(=O)CCc1ccc(O)c(OC)c1` [6-Gingerol] + COC(=O)c1ccc([C@H]2c3[nH]c4ccccc4c3C[C@H](C(=O)OC)N2C(=O)CCl)cc1 [RSL3] are 0.298 and 0.483.
